Measurements published in PubChem BioAssay AID624171 (National Center for Advancing Translational Sciences (NCATS), 2012).
Among all 410,000 compounds or so, about 1,200 (0.29%) were called active. Another 2% or so got no clear call; they are omitted. Calls come from the whole dose curve; as a rule, active = well fitted activation curve with a large enough effect; inconclusive = small, poorly fitted or top-dose-only effect; inactive = flat fitted curve, though single readings scatter. This excerpt belongs to a sample that is enriched for actives.

assay: qHTS of Nrf2 Activators; settings: AREc32 ARE-luciferase reporter (MCF7-derived line), luminescence, 24 h; series mostly up to 46.1 µM; activation: at the top concentration; note: nearly all actives have a fitted effect of over 65% in size; for activation: % of control where 0% means no effect
Text: Many diseases have some form of oxidative stress injury and ties to inflammation, causing a host of problems for the patient. The antioxidant response element (ARE) plays an important role in alleviating the harmful effects of oxidative stress. The antioxidant response element (ARE) is a transcriptional regulatory element involved in the activation of genes coding for a number of antioxidant proteins and detoxifying enzymes. These enzymes work in concert to protect tissues from oxidative insults and chemical toxicities in human hepatocytes and immune cells. The protective effects of ARE activation are primarily triggered through Nrf2 (NF-E2-related factor) binding to and activating AREs. It is known that Nrf2 controls the production of over 250 antioxidant and detoxification proteins (Hu et al., 2006), thereby protecting tissues by increasing cellular antioxidant content and suppressing inflammatory signaling pathways. The transcription factor Nrf2 is a central link between oxidative chemicals, such as phenolic antioxidants and electrophilic compounds, and the activation of ARE. Nrf2 levels are constitutively low as a consequence of its interaction with Keap1, which targets its degradation (Zipper and Mulcahy, 2002). Electrophiles react with key cysteine residues in Keap1, releasing Nrf2 and allowing its translocation to the nucleus. Once within the nucleus, Nrf2 complexes with coactivators such as p300, and binds to the AREs to induce gene transcription of cytoprotective enzymes, resulting in the prevention of toxicity. Activation of Nrf2 protects tissues by increasing cellular antioxidant content and suppressing inflammatory signaling pathways. Identifying novel and potent Nrf2 activators by using the AREc32 cell line to detect ARE activation by small molecules will lead to the identification and development of probes to study protective pathways in multiple tissues. These specific probes are essential to study the ARE pathway, and eventually to determine whether this pathway does activate genes that could protect against a host of diseases, including cardiovascular diseases, obesity, diabetes, Alzheimer's, and Parkinson's disease.
This project's aim is to identify novel and potent Nrf2 activators by using the AREc32 cell line to detect ARE activation by small molecules, which will lead to the identification and development of probes to study the ARE pathway.
NIH Chemical Genomics Center [NCGC]
NIH Molecular Libraries Probe Centers Network [MLPCN]
Assay Submitter (PI): Curtis Klaassen, University of Kansas Medical Center
5 uL of 1000 cells/well of AREc32_Fluc cells are seeded into 1536-well plate in OPTI-MEM medium with 5% FBS. The plates are incubated overnight at 37 deg C with 5% CO2. Then through pin tool transfer, 23 nL of compounds are added to each well before a 24 hr incubation at 37 deg C with 5% CO2. After the addition of 2.5 uL of Steady-Glo. the plates are kept at RT for 30 min, before they are read on the ViewLux.
Potency is the fitted concentration of half-maximal effect.

activation, inactive:
CC1CCCCN1Cc1c(O)ccc2c(=O)c(-c3cccc(Cl)c3)c(C(F)(F)F)oc12 (stereo not given) 2.18%, COc1cc(CCN=Cc2ccccc2O)c([N+](=O)[O-])cc1OC 0.105%, CCn1nc(NC(=O)c2ccco2)c2cc3ccc(C)cc3nc21 3.83%, O=C1/C(=C/c2cccs2)CCC1C1CCCC1 (stereo not given) 3.98%, O=C(Nc1ccc(OC(F)(F)F)cc1)C1CCCN(S(=O)(=O)c2ccc(Br)s2)C1 (stereo not given) -0.453%, O=C(OCC#CCSc1nnc(-c2ccncc2)o1)c1sc2ccccc2c1Cl 0.724%, CCN(CC)CCNc1ncnc2c1cnn2-c1cc(Cl)ccc1C 9.13%, COC(=O)Cn1c(O)c(N=NC(=O)OC)c2ccccc21 4.09%, COc1ccc(NC(=O)CCc2nnc3n(CC(C)C)c(=O)c4ccccc4n23)cc1OC 0.545%, CCc1ccc2oc(-c3ccc(C)c(NC(=O)/C=C/c4ccco4)c3)nc2c1 26.7%, O=C(CN1C(=O)COc2ccc(Cl)cc21)Nc1ccc(N2CCOCC2)cc1 -0.414%, CCC(CC)c1nnc(NC(=O)C2CCN(C(=O)c3ccco3)CC2)s1 4.71%, COc1ccccc1CNC(=O)CCCCn1c(=O)c2ccccc2n(CC(=O)Nc2cc(Cl)ccc2C)c1=O -0.0006%, CCCOC(=O)c1c(NC(=O)c2cc3nc(-c4ccc(OC)cc4)cc(C(F)(F)F)n3n2)sc2c1CCCC2 -0.428%, COc1ccc(-c2nc3scc(CCNS(=O)(=O)c4cc(F)ccc4OC)n3n2)cc1OC 10.4%, CCOC(=O)c1ccc(NC(=O)c2csc3c2CCCCC3)cc1 0.682%, CCCCN(CCCNC(=O)c1cc(Nc2ccccc2OC)nc2ccccc12)c1ccccc1 0.34%, Cc1c2cnn(-c3ccccc3)c(=O)c2c(C)n1C(C)C(=O)Nc1ccc(Br)cc1F (stereo not given) -0.298%, COc1ccc(CCNC(=O)CCCn2c(=O)c3ccccc3n(Cc3ccc(F)cc3Cl)c2=O)cc1OC -0.204%, CCc1cc(C(=O)Nc2nnc(C3CC3)s2)sc1C 3.95%, COc1cccc(C(=O)N(Cc2cccc(Cl)c2)Cc2ccco2)c1 8.54%, O=S(=O)(c1cccs1)N1CCc2ccccc2C1 -0.41%, COc1ccc(-c2nc3c4ccccc4n(CC(=O)Nc4ccc(C(C)=O)cc4)c(=O)n3n2)cc1 -0.364%, Cc1cccc(NC(=O)CSc2nnc(CNC(=O)c3cccc(C)c3)n2-c2ccccc2)c1 -0.11%, COc1ccc(Cl)cc1NC(=O)CSc1nc(=O)[nH]c2c1CCCC2 0.708%, CC(OC(=O)CN1C(=O)COc2ccccc21)C(=O)NCc1ccc(F)cc1 (stereo not given) 0.0117%, Fc1ccc(CSc2nnc(-c3cc4c(s3)-c3ccccc3CC4)o2)cc1 4.69%, Cc1ccccc1OCC(=O)Nc1c(C(=O)Nc2ccccc2F)oc2ccccc12 -0.295%, Cc1cc(C)cc(NC(=O)c2cnc3sc(N4CCCC4)nn3c2=O)c1 0.541%, N#CC(=C1CCCC1)c1nc(-c2ccc(Cl)cc2)cs1 2.56%, Cc1cc(NS(=O)(=O)c2ccc(NC(=O)c3ccccc3C)cc2)nc(C)n1 -0.564%, Cc1cccc(OCC(=O)N(Cc2ccc(C(C)C)cc2)Cc2ccco2)c1C 1.44%, COc1ccccc1-c1nnc(SCC(N)=O)o1 19.2%, CCOC(=O)c1cccc(NC(=O)c2cc(CN3CCCC3)on2)c1 4.24%, CCOC(=O)c1ccc(N2C(=O)c3[nH]nc(-c4ccccc4)c3C2c2ccc(C(C)C)cc2)cc1 (stereo not given) -0.391%, CNc1ccc(-c2nc(-c3ccccc3C)no2)cc1[N+](=O)[O-] 5.97%, CCNC(=O)c1cc2n(n1)CCCN(Cc1ccc(C)cc1)C2=O -0.449%, O=C(/C=C/c1cccc([N+](=O)[O-])c1)OCC(=O)N1CCOCC1 14.8%, CCOc1ccc(-n2c(SCC(=O)NCc3ccccc3)nc3n[nH]c(C)c3c2=N)cc1 5.99%, O=C(NCc1ccc2c(c1)CCN2C(=O)c1ccccc1)Nc1cc(F)ccc1F 0.064%, CC(C)c1ccc(C2CC(=O)N3CN(C4CCCCC4)CSC3=C2C#N)cc1 (stereo not given) 0.802%, CCOC(=O)c1c(NC(C)=O)c2c3c(sc2n1Cc1c(C)cc(C)cc1C)CCCC3 7.04%

Potency, active:
O=C1/C(=C\c2ccc(O)cc2)CCC1CNc1ccc(Cl)cc1 (stereo not given) 11.2 µM, CCC1C/C(=C/c2cccs2)C(=O)/C(=C/c2cccs2)C1 (stereo not given) 5.62 µM, O=C(Nc1ccc2ccccc2c1[N+](=O)[O-])c1ccccc1 14.1 µM, Cc1ccnc(NC(=O)c2ccco2)n1 12.6 µM, c1ccc(-c2ccnc3nc(-n4cccc4)nn23)cc1 12.6 µM, Cc1cc(C(=O)N/N=C\C(Br)=C\c2ccccc2)c(C)o1 20 µM, c1ccc(CSc2nnc(-c3ccco3)c(-c3ccco3)n2)cc1 12.6 µM, CCC(CC)c1nnc(NC(=O)/C=C/c2ccco2)s1 2.51 µM
